According to the supplement of paper PMC11732987, “Enantioselective OTUD7B fragment discovery through chemoproteomics screening and high-throughput optimisation” (Communications Chemistry, 2025):

Key:
Assay in all cases: log2 ratio of Biotin-Ahx-Ub-VS probe labelling (fragment/DMSO); higher = less target engagement (more negative = stronger competition), active = hit call of the paper (q ≤ 0.05, log2 ratio ≤ -1)
Settings in all cases: compound concentration: 200 uM; treatment time: 3 h
[1] = target: T1, ALG13 (UniProt Q9NP73)
T1 sequence (whole entry): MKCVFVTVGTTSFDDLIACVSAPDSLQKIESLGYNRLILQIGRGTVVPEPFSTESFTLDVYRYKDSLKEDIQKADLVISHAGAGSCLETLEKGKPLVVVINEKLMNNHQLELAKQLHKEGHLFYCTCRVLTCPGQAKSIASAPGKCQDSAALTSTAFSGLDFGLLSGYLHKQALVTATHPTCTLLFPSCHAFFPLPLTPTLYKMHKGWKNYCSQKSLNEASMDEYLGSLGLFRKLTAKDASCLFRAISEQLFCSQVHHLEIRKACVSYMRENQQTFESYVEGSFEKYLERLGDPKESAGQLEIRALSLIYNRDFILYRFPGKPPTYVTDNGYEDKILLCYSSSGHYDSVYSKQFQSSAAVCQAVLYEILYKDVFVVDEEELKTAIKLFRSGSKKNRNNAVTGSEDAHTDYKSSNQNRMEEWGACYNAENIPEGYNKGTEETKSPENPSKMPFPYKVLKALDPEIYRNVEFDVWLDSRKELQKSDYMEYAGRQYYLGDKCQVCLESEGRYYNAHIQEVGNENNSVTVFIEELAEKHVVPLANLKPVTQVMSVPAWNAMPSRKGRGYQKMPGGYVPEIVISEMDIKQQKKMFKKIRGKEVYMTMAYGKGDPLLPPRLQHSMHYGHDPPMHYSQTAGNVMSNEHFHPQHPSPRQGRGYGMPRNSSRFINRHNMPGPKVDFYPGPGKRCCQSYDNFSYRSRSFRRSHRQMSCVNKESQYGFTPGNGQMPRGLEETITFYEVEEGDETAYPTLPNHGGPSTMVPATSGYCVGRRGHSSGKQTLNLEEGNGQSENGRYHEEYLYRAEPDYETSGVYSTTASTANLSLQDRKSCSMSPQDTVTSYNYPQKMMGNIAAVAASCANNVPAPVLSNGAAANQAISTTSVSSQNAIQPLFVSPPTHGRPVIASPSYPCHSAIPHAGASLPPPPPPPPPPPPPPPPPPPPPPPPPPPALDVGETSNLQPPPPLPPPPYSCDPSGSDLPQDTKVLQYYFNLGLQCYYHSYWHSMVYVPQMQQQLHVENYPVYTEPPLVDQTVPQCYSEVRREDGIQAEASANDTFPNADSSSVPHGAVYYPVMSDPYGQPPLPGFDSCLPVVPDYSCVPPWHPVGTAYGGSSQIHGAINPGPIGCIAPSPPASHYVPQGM
Outline: (§1)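 HEK293T lysate in Tris/CHAPS/IGEPAL buffer with protease inhibitors (495 µg per sample) was given fragment at 200 µM or vehicle for 3 h, in triplicate. It then received Biotin-Ahx-Ub-VS at 0.5 µM final for 1 h. Labelled DUBs were NeutrAvidin-enriched, digested with LysC and trypsin, and run by diaPASEF LC-MS/MS. Values are average log2 fragment/vehicle ratios by unpaired t-test on global-median-normalised Spectronaut quantities of proteins with ≥2 unique peptides.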

[2] = target: ATXN3 (UniProt P54252)
Outline: as §1

[3] = target: T2, BAP1 (UniProt Q92560)
T2 sequence (whole entry): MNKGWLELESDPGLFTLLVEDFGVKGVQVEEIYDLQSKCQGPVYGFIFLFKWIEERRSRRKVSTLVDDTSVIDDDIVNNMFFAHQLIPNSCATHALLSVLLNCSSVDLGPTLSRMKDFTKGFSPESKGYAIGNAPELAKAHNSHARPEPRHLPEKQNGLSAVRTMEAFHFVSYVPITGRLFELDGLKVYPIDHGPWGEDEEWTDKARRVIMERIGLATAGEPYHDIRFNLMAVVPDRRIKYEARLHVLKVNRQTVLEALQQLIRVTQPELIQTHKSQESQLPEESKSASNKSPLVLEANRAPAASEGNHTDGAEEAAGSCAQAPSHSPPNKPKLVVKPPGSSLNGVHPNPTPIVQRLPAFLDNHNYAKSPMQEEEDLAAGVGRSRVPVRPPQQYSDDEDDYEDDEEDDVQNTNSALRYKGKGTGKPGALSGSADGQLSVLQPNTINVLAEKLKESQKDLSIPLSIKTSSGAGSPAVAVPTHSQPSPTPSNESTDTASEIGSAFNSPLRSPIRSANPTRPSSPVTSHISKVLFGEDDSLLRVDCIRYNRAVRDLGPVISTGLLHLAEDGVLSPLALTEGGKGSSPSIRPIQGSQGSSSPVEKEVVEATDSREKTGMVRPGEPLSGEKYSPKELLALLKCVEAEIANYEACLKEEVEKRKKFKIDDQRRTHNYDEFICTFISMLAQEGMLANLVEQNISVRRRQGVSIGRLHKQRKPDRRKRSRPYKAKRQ
Outline: as §1

[4] = target: EIF3F (UniProt O00303)
Outline: as §1

[5] = target: EIF3H (UniProt O15372)
Outline: as §1

[6] = target: T3, FAM105A (UniProt Q9NUU6)
T3 sequence (whole entry): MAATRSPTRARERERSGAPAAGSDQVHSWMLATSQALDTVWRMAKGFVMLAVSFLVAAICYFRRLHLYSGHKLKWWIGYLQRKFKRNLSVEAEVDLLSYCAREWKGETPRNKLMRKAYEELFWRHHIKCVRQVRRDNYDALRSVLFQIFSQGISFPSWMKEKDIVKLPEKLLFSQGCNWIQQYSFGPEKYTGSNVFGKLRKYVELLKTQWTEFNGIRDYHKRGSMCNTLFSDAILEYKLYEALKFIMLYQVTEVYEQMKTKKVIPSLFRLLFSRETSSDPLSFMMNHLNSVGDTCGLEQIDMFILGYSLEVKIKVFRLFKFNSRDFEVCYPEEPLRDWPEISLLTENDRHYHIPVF
Outline: as §1

[7] = target: OTUB1 (UniProt Q96FW1)
Outline: as §1

[8] = target: T4, OTUD4 (UniProt Q01804)
T4 sequence (whole entry): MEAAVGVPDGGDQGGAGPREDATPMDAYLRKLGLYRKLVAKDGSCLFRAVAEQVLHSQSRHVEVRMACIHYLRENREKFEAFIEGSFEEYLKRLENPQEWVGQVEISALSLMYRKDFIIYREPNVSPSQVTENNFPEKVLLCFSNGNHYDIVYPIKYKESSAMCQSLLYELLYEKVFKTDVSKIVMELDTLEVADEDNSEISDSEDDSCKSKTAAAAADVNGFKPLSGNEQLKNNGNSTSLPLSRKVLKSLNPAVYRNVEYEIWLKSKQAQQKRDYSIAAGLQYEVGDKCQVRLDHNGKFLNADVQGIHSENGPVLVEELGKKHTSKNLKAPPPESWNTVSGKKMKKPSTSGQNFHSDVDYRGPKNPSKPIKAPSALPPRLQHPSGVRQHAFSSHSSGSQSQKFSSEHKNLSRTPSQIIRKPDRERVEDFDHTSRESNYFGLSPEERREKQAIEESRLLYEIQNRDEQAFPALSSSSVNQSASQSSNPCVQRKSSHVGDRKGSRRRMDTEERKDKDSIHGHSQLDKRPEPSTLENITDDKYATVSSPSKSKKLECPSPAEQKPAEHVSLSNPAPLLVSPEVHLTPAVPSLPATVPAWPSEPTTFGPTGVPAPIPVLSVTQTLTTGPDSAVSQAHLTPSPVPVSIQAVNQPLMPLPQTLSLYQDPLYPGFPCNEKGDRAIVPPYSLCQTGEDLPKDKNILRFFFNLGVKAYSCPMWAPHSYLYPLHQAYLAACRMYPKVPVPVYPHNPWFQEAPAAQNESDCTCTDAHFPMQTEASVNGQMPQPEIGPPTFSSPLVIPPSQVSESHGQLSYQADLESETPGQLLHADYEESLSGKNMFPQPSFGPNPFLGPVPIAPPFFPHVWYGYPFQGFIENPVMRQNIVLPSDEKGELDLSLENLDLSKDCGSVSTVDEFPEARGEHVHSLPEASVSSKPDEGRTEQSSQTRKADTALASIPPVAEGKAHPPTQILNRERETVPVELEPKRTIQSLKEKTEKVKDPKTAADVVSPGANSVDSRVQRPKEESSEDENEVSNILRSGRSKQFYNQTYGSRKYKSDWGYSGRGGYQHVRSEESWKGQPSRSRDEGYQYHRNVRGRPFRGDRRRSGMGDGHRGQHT
Outline: as §1

[9] = target: T5, OTUD5 (UniProt Q96G74)
T5 sequence (whole entry): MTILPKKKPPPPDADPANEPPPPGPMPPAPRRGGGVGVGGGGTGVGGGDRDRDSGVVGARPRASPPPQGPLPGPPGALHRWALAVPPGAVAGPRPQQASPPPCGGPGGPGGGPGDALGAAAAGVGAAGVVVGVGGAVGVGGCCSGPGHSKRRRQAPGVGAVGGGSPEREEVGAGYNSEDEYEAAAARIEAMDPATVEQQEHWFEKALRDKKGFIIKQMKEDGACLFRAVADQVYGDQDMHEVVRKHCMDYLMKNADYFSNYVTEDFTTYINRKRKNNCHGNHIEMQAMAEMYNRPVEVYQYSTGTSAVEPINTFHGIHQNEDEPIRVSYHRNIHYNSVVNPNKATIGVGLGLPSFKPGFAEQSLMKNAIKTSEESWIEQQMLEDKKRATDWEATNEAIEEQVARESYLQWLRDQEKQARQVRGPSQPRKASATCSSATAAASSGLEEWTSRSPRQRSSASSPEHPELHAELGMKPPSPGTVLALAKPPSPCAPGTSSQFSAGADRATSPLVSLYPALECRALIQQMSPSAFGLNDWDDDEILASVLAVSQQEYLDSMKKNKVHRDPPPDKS
Outline: as §1

Measured: log2 ratio of Biotin-Ahx-Ub-VS probe labelling

EIF3H, sequence (O15372 whole entry): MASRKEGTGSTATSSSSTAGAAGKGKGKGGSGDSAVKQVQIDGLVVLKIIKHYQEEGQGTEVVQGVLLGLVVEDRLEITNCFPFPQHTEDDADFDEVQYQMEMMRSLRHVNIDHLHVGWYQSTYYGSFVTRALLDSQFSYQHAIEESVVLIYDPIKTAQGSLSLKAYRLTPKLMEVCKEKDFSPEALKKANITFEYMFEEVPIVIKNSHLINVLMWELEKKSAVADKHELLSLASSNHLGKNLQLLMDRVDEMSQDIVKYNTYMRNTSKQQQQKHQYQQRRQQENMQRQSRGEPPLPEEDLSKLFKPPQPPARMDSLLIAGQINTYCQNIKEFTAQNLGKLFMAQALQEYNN
OTUB1, sequence (Q96FW1 whole entry): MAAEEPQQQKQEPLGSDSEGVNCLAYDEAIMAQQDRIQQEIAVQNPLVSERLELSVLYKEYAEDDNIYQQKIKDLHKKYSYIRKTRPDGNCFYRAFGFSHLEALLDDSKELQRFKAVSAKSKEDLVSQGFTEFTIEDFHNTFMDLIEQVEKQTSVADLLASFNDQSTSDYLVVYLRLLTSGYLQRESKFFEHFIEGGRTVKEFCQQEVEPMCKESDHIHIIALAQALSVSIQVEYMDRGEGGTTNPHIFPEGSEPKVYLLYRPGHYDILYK
EIF3F, sequence (O00303 whole entry): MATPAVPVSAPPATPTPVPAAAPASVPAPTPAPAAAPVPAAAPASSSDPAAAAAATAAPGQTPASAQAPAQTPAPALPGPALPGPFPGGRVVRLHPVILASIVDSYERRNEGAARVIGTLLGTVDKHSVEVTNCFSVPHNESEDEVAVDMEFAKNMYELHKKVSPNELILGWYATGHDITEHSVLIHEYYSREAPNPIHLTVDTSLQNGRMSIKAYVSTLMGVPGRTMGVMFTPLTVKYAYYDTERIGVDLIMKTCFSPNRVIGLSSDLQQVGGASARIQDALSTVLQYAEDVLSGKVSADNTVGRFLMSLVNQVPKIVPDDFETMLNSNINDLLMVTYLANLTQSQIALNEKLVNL
ATXN3, sequence (P54252 whole entry): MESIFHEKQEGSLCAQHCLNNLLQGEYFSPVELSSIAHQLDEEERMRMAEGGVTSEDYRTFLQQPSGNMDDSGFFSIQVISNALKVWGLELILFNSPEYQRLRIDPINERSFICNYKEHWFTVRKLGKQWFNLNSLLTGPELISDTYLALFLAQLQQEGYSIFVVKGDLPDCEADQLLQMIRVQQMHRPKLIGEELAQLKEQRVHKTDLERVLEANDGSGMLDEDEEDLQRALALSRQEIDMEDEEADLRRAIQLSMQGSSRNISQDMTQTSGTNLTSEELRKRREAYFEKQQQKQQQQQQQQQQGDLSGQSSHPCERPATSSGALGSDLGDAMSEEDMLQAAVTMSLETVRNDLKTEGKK

Cc1noc(N2CCN(C(=O)CCl)CC2)n1.Cl
inactive: [1] -0.0651 | [2] -0.811 | [3] -0.867 | [4] 0.106 | [5] -0.241 | [6] 0.317 | [7] 0.11 | [8] -0.163 | [9] -0.0833
